Hits are enriched below; roughly 3.1% of the tested compounds scored in any of these assays.
IL-2 act: qHTS of IL-2 Activators | IL-2 activation reporter assay, cell-based qHTS; stimulated with anti-CD3/CD4/CD28 beads; in transgenic mouse T cells | 0.065% of 360,000 active | activation, % (series mostly up to about 46 µM) | AID 652025, 2013; in the data active means activation above about 50%; inconclusive means mostly about 30% to 49%; further: 0% is about no effect
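Readout is EGFP and DsRed signal by fluorescent plate cytometry after 18 h at 37 degrees C. Transgenic mouse T cells (750/well) received compound for 60 min before bead stimulation (anti-CD3, anti-CD4, anti-CD28); memory T cells served as non-tolerant control.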
BRCA1 expr act: qHTS Assay to Identify Small Molecule Activators of BRCA1 Expression; MCF7-BRCA1-FFLuc reporter, luminescence, 48 h; response scale: scaled: vehicle 0%, 10 µM genistein 100%; Potency, µM (doses to about 46.1 µM), for inactives: top-dose activation, most hits filed as activators; 1.1% of 380,000 active; further: potency means the concentration at half of the fitted maximal effect; nearly all actives have a fitted effect of over 80% in size
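First, MCF7-BRCA1-FFLuc cells (2000/well) attach for 2 h; next, compounds are pin-added and incubated 48 h at 37 °C; finally, luciferase reagent is added and luminescence read after 15 min.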
Nrf2 activator: qHTS of Nrf2 Activators; AREc32 ARE-luciferase reporter (MCF7-derived line), luminescence, 24 h; Potency, µM (doses to about 46.1 µM), for inactives: top-dose activation, most hits filed as activators; 0.31% of 410,000 active; further: potency means the concentration at half of the fitted maximal effect; % of control where 0% means no effect; nearly all actives have a fitted effect of over 65% in size
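AREc32_Fluc, 1000 cells/well, OPTI-MEM + 5% FBS, o/n 37 deg C 5% CO2; 23 nL cpd by pin tool, 24 hr; Steady-Glo 30 min RT, luminescence.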
ELG1 DNA repair: qHTS screen for small molecules that inhibit ELG1-dependent DNA repair in human embryonic kidney (HEK293T) cells expressing luciferase-tagged ELG1. HEK293T ELG1-luciferase reporter, luminescence, 16 h; DNA damage induced by 5-fluorouridine. Potency, µM (top dose mostly 46.1 µM), without a hit: at the highest dose activity change, negative = inhibition, actives largely listed as inhibitors. 2.3% of 330,000 active; further: potency means the concentration at half of the fitted maximal effect; on the % scale 0 is the no-effect control and ±100 the full control effect; nearly all actives have a fitted effect of over 55% in size
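In this reporter screen, reduction of luminescence relative to DMSO vehicle indicated activity. Compounds and 5-fluorouridine were added together to 2,000 cells per well, incubated for 16 hr at 37 °C, then developed with ONE-Glo.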
Numbers without * were called inactive; ? = inconclusive; · = no result given. Unless noted, the call rests on the fitted dose curve; in most records, active means well fitted curve in the direction sought with a large enough effect; inconclusive means small, poorly fitted or top-dose-only effect, or another doubt; inactive means no such curve, though single readings can be large; an effect the other way counts as inactive or inconclusive.

SMILES | IL-2 act | BRCA1 expr act | Nrf2 activator | ELG1 DNA repair
COc1ccc(/C=N/NC(=O)c2nc(-c3ccccc3)cc(-c3ccccc3)n2)cc1OC | 0 | 29% | 1% | 4.1µM*
CC(C)(C)n1ncc2c(=O)n(CC(=O)OCc3ccccc3)cnc21 | -1 | 37% | -2% | ?
Oc1ccc(Nc2ncnc3ccccc23)cc1 | 0 | 17% | ? | -6%
CC(OC(=O)c1ccccc1OCC(=O)Nc1ccc(Br)cc1)C(=O)NC1CCCC1 (configuration not stated) | · | 15% | · | ·
COc1ccc(/C(N)=N/OC(=O)C2CCCCC2)cc1OC | -1 | 2.8µM* | 3% | ?
O=C(N/N=C/c1ccc(Br)cc1)c1ccc(Br)o1 | -6 | 7.9µM* | 1% | ?
COc1ccc(-n2cc(CN3CCCC3)c(-c3cccc(F)c3)n2)cc1 | 0 | -3% | 3% | 7%
O=C(c1c2c(nc3ccccc13)C(=O)N(C1CCCCC1)C2)N1CCN(c2ccc(F)cc2)CC1 | · | · | 0% | ·
C[C@H](NC(=O)OC(C)(C)C)c1nnc(SCc2ccc(Cl)cc2Cl)o1 | · | -13% | -1% | ·
O=C1C(Cl)=C(NCCCN2CCOCC2)C(=O)N1CCc1ccccc1 | 0 | 2% | ? | 7%
CCC(CO)NC(=O)C(=O)Nc1c2c(nn1-c1ccc(F)cc1)CSC2 (configuration not stated) | · | · | 0% | ·
Cn1c(=O)c2c(nc(NCCc3ccccc3)n2Cc2ccc(Cl)cc2)n(C)c1=O | · | -41% | 1% | ·
O=c1cc(-c2ccccc2Cl)oc2cc(O)cc(O)c12 | 0 | ? | 3% | 10%
O=c1c(Cl)c(N/N=C/c2ccc(Br)cc2)cnn1-c1ccccc1 | -2 | -69% | 7.1µM* | 0%
COC(=O)c1ccc(/C(O)=C(\C#N)c2nc3ccccc3s2)cc1 | 0 | 5µM* | 3% | ?
Nc1sc(Cc2ccccc2)cc1C(=O)c1c(-c2ccccc2)[nH]c2ccccc12 | 0 | · | · | ·
CCn1c(C(=O)Nc2cc(C)cc(C)c2)cc2sc(Cl)cc21 | · | · | 3% | ·
Cc1ccc(S(=O)(=O)N2C3CCCCC3O[C@H]2CC(=O)c2cccc3ccccc23)cc1 (some centres not stated) | 1 | · | · | ·
COc1ccc(-c2nnc(SCC(=O)Nc3ncc(C)s3)n2-c2ccccc2)cc1OC | -4 | -93% | -1% | 21µM*
c1csc(-c2nnc(N3CCOCC3)c3ccccc23)c1 | 0 | 0% | -1% | -10%
NS(=O)(=O)c1ccc(NC(=O)c2cnn3c2NC(=C2CC2)C=C3C(F)F)cc1 | · | 2% | · | ·
CCN(CC(=O)Nc1ccccc1C(F)(F)F)C(=O)c1ccc2c(c1)NC(=O)C(C)S2 (configuration not stated) | -1 | -14% | -2% | ·
O=C(Nc1ccccc1Cl)c1ccc(F)c(S(=O)(=O)NCc2ccc(Cl)c(Cl)c2)c1 | · | · | -1% | ·
O=C(O)c1ccc(CS(=O)c2cccc(C(F)(F)F)c2)o1 (configuration not stated) | -2 | 2% | -1% | 10µM*
O=C(Nc1cccc2ccccc12)c1ccc([N+](=O)[O-])o1 | -1 | -81% | ? | ?
SMILES | IL-2 act | BRCA1 expr act | Nrf2 activator | ELG1 DNA repair
CN(C)CCCN=c1cc(-c2ccccc2)oc2ccc(Cl)cc12 | -1 | 11µM* | 14µM* | ?
Cn1c(=O)n(Cc2ccccc2)c(=O)c2c1nc1n2CCCN1CCc1ccccc1 | 0 | -55% | 0% | 23µM*
Cc1cc(N=Cc2c(O)n(-c3cccc(C(F)(F)F)c3)c(=O)c3ccccc23)no1 | -2 | -10% | -1% | 9.2µM*
CC1CCN(Cc2c(C(=O)N/N=C/c3cc(Br)ccc3O)nnn2-c2nonc2N)CC1 | 0 | -44% | -1% | 2.6µM*
CCCc1cc(C(=O)N/N=C/c2cccn2C)cs1 | -1 | 7.9µM* | 1% | ?
COc1ccc2cc(/C(C)=N/NC(=S)Nc3cc(S(=O)(=O)N4CCOCC4)ccc3N3CCOCC3)ccc2c1 | · | · | · | 4.6µM*
Cc1cccc(C(=O)N=c2sccn2C)c1[N+](=O)[O-] | 5 | 5µM* | 1% | ?
Cc1ccccc1NC(=O)c1sc2nc3c(c(-c4ccco4)c2c1N)CCC3 | 14 | -19% | 0% | 23µM*
O=C(OCC(=O)N1N=C(c2ccc(Cl)cc2)CC1c1ccco1)c1cccnc1 (configuration not stated) | 0 | -44% | 20µM* | ?
O=C(C1CCC(CNc2c(N3CCCCC3)c(=O)c2=O)CC1)N1CCc2ccccc2C1 (configuration not stated) | -2 | 0% | 4% | ?
O=C(NC1CCCC1)c1ccc2c(c1)N(Cc1ccc(C(F)(F)F)cc1)C(=O)c1ccccc1S2 | · | -30% | -1% | ·
COc1ccc(-c2nnc3n(CCc4ccccc4)c(=O)c4ccccc4n23)c(OC)c1 | 4 | -43% | 3% | 8.2µM*
COc1ccc2oc(C(=O)NCCC(C)C)c(C)c2c1 | 1 | 7.1µM* | 2% | ?
COc1ccc(NC(=O)N(Cc2ccco2)C2CCN(C(C)=O)CC2)c(OC)c1 | · | · | 0% | ·
C/C(N)=C(/C#N)C(=O)CSc1nc2ccccc2c(=O)n1-c1ccccc1C | -2 | -33% | 5% | -16%
CC(=O)Oc1c(Cl)c(N2CCOCC2)c(OC(C)=O)c2ccccc12 | -2 | 1% | 16µM* | ?
COC(=O)c1ccc(COc2ccccc2/C=C(\C#N)C(=O)Nc2ccccc2C)cc1 | 4 | 1% | 0% | ?
CCN(C(=O)CSc1nc2cc(Cl)ccc2c(=O)n1Cc1ccco1)C1CCS(=O)(=O)C1 (configuration not stated) | 0 | -33% | 2% | ?
O=C(c1ccccc1)C1OC1C(=O)c1ccccc1 (configuration not stated) | -1 | -40% | 13µM* | ·
Cc1c(C(=O)NCc2ccccc2Br)oc2c1-c1[nH]ncc1CC2 | · | · | 7% | ·
CCNC(=O)c1nn(-c2ccccc2C)nc1CO | · | · | 0% | ·
CC(=O)Nc1ccc(S(=O)(=O)N2CCC(C(=O)c3ccc(Cl)cc3)CC2)cc1 | 0 | -42% | 5% | 18µM*
COc1ccc2cnn(-c3ccc(C)cc3)c(=O)c2c1OC | 1 | 4.5µM* | 0% | ?
COC(=O)c1ccc(COc2ccc(Cl)cc2)o1 | 0 | 86% | 3% | ?
Cc1ccc(Cl)cc1NC(=O)Cn1c(SCC(=O)NCc2ccccc2)nc2ccccc21 | · | 0% | 1% | ·
O=C(/C=C/c1cccs1)Nc1cccc(NC(=O)/C=C/c2cccs2)n1 | 0 | 1% | 0% | 16µM*
CCOc1ccc2[nH]c3c(N4CCN(c5ccccn5)CC4)ncnc3c2c1 | -3 | -71% | -1% | 16µM*
O=C(/C=C\c1ccccc1)Nc1nccs1 | -2 | 3% | 15% | ?

Screening results (PubChem BioAssay)
